# In PMC12864922, “TDP-43 directly inhibits mRNA accumulation in neurites through modulation of mRNA stability”:
# The full ranking holds about 9,900 sequences; the median of “r (bound/input frequency ratio)” is about 0.7, and the highest 2% start at about 6.5. The sample holds the highest values, similar sequences and a random draw of the others, so the mix is not that of the screen.
# B1: ENSMUSG00000032194.294|Kank2 (ssRNA)
# RNA: GGGAGUUCUACAGUCCGACGAUCGCUUCGAUAUCCGCAUGCUAAUGGAUGAGAAACUGGGUUGGCUGGUGGGUAGAUGUCAUGAUGGAGUCUUUGCACGUGUAUGAAACAGAAAACCAAACUUCAGGACAGACAGCUGCUGGUGUCUCUGGAUGCUCACAGCCUAGGGCACAUUUGAAAGGUCGUGCUCUGAGCUGAGCCCUGAGUUCCAGCCUUGUAGCCAGCAAGGGAGUUUAUUUAAGGUUCUGGAAGCAUCAGCUAUGACCCAAAGCACACGCUCCUCAGAAAAGCCCCUGUUUCUGUCCUCUUGCGGUCGCACUAGUGUGGAAUUCUCGGGUGUCAAGG
# B2: ENSMUSG00000042529.84|Kcnj12 (ssRNA)
# RNA: GGGAGUUCUACAGUCCGACGAUCGCUUCGAUAUCCGCAUGCUACCCCACAAAACACAAGAAAACAUUAACAGGUGGUUCAAUUUUUAAAAUUCCUGGUGUGGGGACAGUUGGAAUUCUACUCAGCGCUGCCAGGCAAGCAGCUGGACGGAGAACCCUGAGGGUUCUCAGAGGUCUGUUUUCUCCCUCACGUGGGCCAGGGCCUUAAGCGAGUUGUCAUGCUUAAGGAUGAAUCAGGCUGCUUGUGACCAUGUUAACGAUUCUAAUAAAGUGUCUGGAUGUCUCUUGGGGGUGGGGCCCACUAGCUCUUGCGGUCGCACUAGUGUGGAAUUCUCGGGUGUCAAGG
# B3: ENSMUSG00000061578.34|Ksr2|40:50;139:145;150:154 (ssRNA)
# RNA: GGGAGUUCUACAGUCCGACGAUCGCUUCGAUAUCCGCAUGCUACCACUCAACUAGGACCAAACUGGGCCAGAGAGGGUCCCAACACACCACACAAGGAGCCACAGACUGAGCACACCACCUCGGACUGUGGAGACCAAGACACAUGCCCAGUGGGCAGACUCAGACUCACACGCUGGACCACACACACCGCAACACACUACACAUGGACAGGGCCAACUGCUAUCCUUCUGCCUGGACGAGCCAGCUGUGGAGUGUCCCAGCUGUGCUAUCCUGGAACACAGAACCAGGAUGGAACCAGAAACCUCUUGCGGUCGCACUAGUGUGGAAUUCUCGGGUGUCAAGG
# B4: ENSMUSG00000061578.47|Ksr2|61:67;72:76 (ssRNA)
# RNA: GGGAGUUCUACAGUCCGACGAUCGCUUCGAUAUCCGCAUGCUACGGACUGUGGAGACCAAGACACAUGCCCAGUGGGCAGACUCAGACUCACACGCUGGACCACACACACCGCAACACACUACACAUGGACAGGGCCAACUGCUAUCCUUCUGCCUGGACGAGCCAGCUGUGGAGUGUCCCAGCUGUGCUAUCCUGGAACACAGAACCAGGAUGGAACCAGAAACAAUACACCUGCUCCGUUGUCAAGGCUUCUAGGCCAAGGUCAGGGUAGGGAGGUGGGGUGGGUUAAACUUGCAAACAUCCUCUUGCGGUCGCACUAGUGUGGAAUUCUCGGGUGUCAAGG
# B5: ENSMUSG00000035202.92|Lars2 (ssRNA)
# RNA: GGGAGUUCUACAGUCCGACGAUCGCUUCGAUAUCCGCAUGCUAUUUUACCCUACUGAUGAUGUGUUGUUGCCAUGGUAAUCCUGCUCAGUACGAGAGGAACCGCAGCUAGCUUGUGUCUCCAGUGUCUUUUACCAUCACAGGCCCUGGCUCUGUGCUACCUCCCUAGAAUACCUGUGGUUCAUCACCUUCAGCUCACACUCCAUUCAGACAAUGCUCACUUAGGCCUACAAGCAAGGGAGAGGCUUAAGCACAAGGUCUUUAAGCUUGAUACUGUGCCUGGUCUCAAUGCCUAGAAAUUCCAACUCUUGCGGUCGCACUAGUGUGGAAUUCUCGGGUGUCAAGG
# B6: ENSMUSG00000004113.188|Cacna1b (ssRNA)
# RNA: GGGAGUUCUACAGUCCGACGAUCGCUUCGAUAUCCGCAUGCUAGCAAUGUUCCUGUAUGUUUCUACCCUGCCUGGGAUGUCCCCAAUGACCCUGGCUCCUCUGCUCAACCAAGUGCCUGAUCUCUGGCUCUGAGCAUCGUGGAUGAGGUACGGCCUCAGGAAGCAUCGGGUGGAUUGGGUGGGAGCUGCUCAGAGCAGCACGGGGGCUUGUGUCUUAGGGACAUUGACAGUGUCCAUCAGCAUGUCAGAGAAGCAGCUGUAGUGCCCGUGUUUCUCCCUGAGUCAUGGGUUCUGAAGAAGCCACUCUUGCGGUCGCACUAGUGUGGAAUUCUCGGGUGUCAAGG
# B7: ENSMUSG00000058297.286|Spock2 (ssRNA)
# RNA: GGGAGUUCUACAGUCCGACGAUCGCUUCGAUAUCCGCAUGCUAUGUGUGAGAGAGAGAGAGAGAGAGAGAGAGAGAGAGAGAGAGAAAGAGAGAGAGAAUGAGAGAGAAUGAGAGAGAGAAUACCCGAGGGCCACCCUGAUGCCCAGGAAGAGUGAGGGCAGCCCCCUGUGUGGUGGAAGAGGCUGGGCAGCUAGCUACUGGGGACCUUGUGCUGAGGCUUCCAGGACAAAGCCCCAGUCUGGCUCUCCCCCAGCCUCUCAGGGGCACUGGCUGGUCACAUCCACUGAGUAUUGAUCGGUUGGCUCUUGCGGUCGCACUAGUGUGGAAUUCUCGGGUGUCAAGG
# B8: ENSMUSG00000058297.297|Spock2 (ssRNA)
# RNA: GGGAGUUCUACAGUCCGACGAUCGCUUCGAUAUCCGCAUGCUAUGAGAGAGAGAAUACCCGAGGGCCACCCUGAUGCCCAGGAAGAGUGAGGGCAGCCCCCUGUGUGGUGGAAGAGGCUGGGCAGCUAGCUACUGGGGACCUUGUGCUGAGGCUUCCAGGACAAAGCCCCAGUCUGGCUCUCCCCCAGCCUCUCAGGGGCACUGGCUGGUCACAUCCACUGAGUAUUGAUCGGUUGGACUUUAGGGAAGAGCCUCCUCCUUCCCAUUCCUUUCUGCCACCCUGGAAUGGCCACCUUAAUCGUCCUCUUGCGGUCGCACUAGUGUGGAAUUCUCGGGUGUCAAGG
# B9: ENSMUSG00000058297.288|Spock2 (ssRNA)
# RNA: GGGAGUUCUACAGUCCGACGAUCGCUUCGAUAUCCGCAUGCUAAGAGAGAGAGAGAGAGAGAGAGAGAGAGAGAAAGAGAGAGAGAAUGAGAGAGAAUGAGAGAGAGAAUACCCGAGGGCCACCCUGAUGCCCAGGAAGAGUGAGGGCAGCCCCCUGUGUGGUGGAAGAGGCUGGGCAGCUAGCUACUGGGGACCUUGUGCUGAGGCUUCCAGGACAAAGCCCCAGUCUGGCUCUCCCCCAGCCUCUCAGGGGCACUGGCUGGUCACAUCCACUGAGUAUUGAUCGGUUGGACUUUAGGGAAGCUCUUGCGGUCGCACUAGUGUGGAAUUCUCGGGUGUCAAGG
# B10: ENSMUSG00000058297.298|Spock2 (ssRNA)
# RNA: GGGAGUUCUACAGUCCGACGAUCGCUUCGAUAUCCGCAUGCUAAGAGAAUACCCGAGGGCCACCCUGAUGCCCAGGAAGAGUGAGGGCAGCCCCCUGUGUGGUGGAAGAGGCUGGGCAGCUAGCUACUGGGGACCUUGUGCUGAGGCUUCCAGGACAAAGCCCCAGUCUGGCUCUCCCCCAGCCUCUCAGGGGCACUGGCUGGUCACAUCCACUGAGUAUUGAUCGGUUGGACUUUAGGGAAGAGCCUCCUCCUUCCCAUUCCUUUCUGCCACCCUGGAAUGGCCACCUUAAUCGUCAUCUCCCUCUUGCGGUCGCACUAGUGUGGAAUUCUCGGGUGUCAAGG
# B11: ENSMUSG00000058297.285|Spock2 (ssRNA)
# RNA: GGGAGUUCUACAGUCCGACGAUCGCUUCGAUAUCCGCAUGCUAUGUGUGUGUGUGAGAGAGAGAGAGAGAGAGAGAGAGAGAGAGAGAGAGAAAGAGAGAGAGAAUGAGAGAGAAUGAGAGAGAGAAUACCCGAGGGCCACCCUGAUGCCCAGGAAGAGUGAGGGCAGCCCCCUGUGUGGUGGAAGAGGCUGGGCAGCUAGCUACUGGGGACCUUGUGCUGAGGCUUCCAGGACAAAGCCCCAGUCUGGCUCUCCCCCAGCCUCUCAGGGGCACUGGCUGGUCACAUCCACUGAGUAUUGAUCCUCUUGCGGUCGCACUAGUGUGGAAUUCUCGGGUGUCAAGG
# B12: ENSMUSG00000061578.129|Ksr2 (ssRNA)
# RNA: GGGAGUUCUACAGUCCGACGAUCGCUUCGAUAUCCGCAUGCUAGGUGUGACCUUUACCAGUUCACCAUCAUUCAUGGCUUCCCCCAAAGUCCCGAGUCCUGAGAACCGGGGCUGUGGCAAGAGAGUUCUGGUGUGUUCUCUCUGUGGGGCUAGCAAUGCCGGGGUUAAGUUCUCCCUCGGUGAUGGAGACGGUCCUGGGUAUGCAUGAUGGGUUACAUGGGUGUGUGUGUGUGUGUAACUGUUUACAAUGGUCUCCCUGCCUCUCACGGGCUGUGUUCCAGGAGAAUGCACAUAGAGAGGUUCCUCUUGCGGUCGCACUAGUGUGGAAUUCUCGGGUGUCAAGG
# B13: ENSMUSG00000061578.130|Ksr2 (ssRNA)
# RNA: GGGAGUUCUACAGUCCGACGAUCGCUUCGAUAUCCGCAUGCUAACCUUUACCAGUUCACCAUCAUUCAUGGCUUCCCCCAAAGUCCCGAGUCCUGAGAACCGGGGCUGUGGCAAGAGAGUUCUGGUGUGUUCUCUCUGUGGGGCUAGCAAUGCCGGGGUUAAGUUCUCCCUCGGUGAUGGAGACGGUCCUGGGUAUGCAUGAUGGGUUACAUGGGUGUGUGUGUGUGUGUAACUGUUUACAAUGGUCUCCCUGCCUCUCACGGGCUGUGUUCCAGGAGAAUGCACAUAGAGAGGUUCUGUGGUCUCUUGCGGUCGCACUAGUGUGGAAUUCUCGGGUGUCAAGG
# B14: ENSMUSG00000058297.291|Spock2 (ssRNA)
# RNA: GGGAGUUCUACAGUCCGACGAUCGCUUCGAUAUCCGCAUGCUAAGAGAGAGAGAGAAAGAGAGAGAGAAUGAGAGAGAAUGAGAGAGAGAAUACCCGAGGGCCACCCUGAUGCCCAGGAAGAGUGAGGGCAGCCCCCUGUGUGGUGGAAGAGGCUGGGCAGCUAGCUACUGGGGACCUUGUGCUGAGGCUUCCAGGACAAAGCCCCAGUCUGGCUCUCCCCCAGCCUCUCAGGGGCACUGGCUGGUCACAUCCACUGAGUAUUGAUCGGUUGGACUUUAGGGAAGAGCCUCCUCCUUCCCAUUCUCUUGCGGUCGCACUAGUGUGGAAUUCUCGGGUGUCAAGG
# B15: ENSMUSG00000061578.131|Ksr2 (ssRNA)
# RNA: GGGAGUUCUACAGUCCGACGAUCGCUUCGAUAUCCGCAUGCUAACCAGUUCACCAUCAUUCAUGGCUUCCCCCAAAGUCCCGAGUCCUGAGAACCGGGGCUGUGGCAAGAGAGUUCUGGUGUGUUCUCUCUGUGGGGCUAGCAAUGCCGGGGUUAAGUUCUCCCUCGGUGAUGGAGACGGUCCUGGGUAUGCAUGAUGGGUUACAUGGGUGUGUGUGUGUGUGUAACUGUUUACAAUGGUCUCCCUGCCUCUCACGGGCUGUGUUCCAGGAGAAUGCACAUAGAGAGGUUCUGUGGUCUCUGCCUCUUGCGGUCGCACUAGUGUGGAAUUCUCGGGUGUCAAGG
# Biological target: TDP-43 (Homo sapiens, UniProt Q13148 1-414)
# Assay: RNA Bind-n-Seq with designed 260-mer pool; 25 mM Tris-HCl, 150 mM KCl, 3 mM MgCl2, BSA (printed 500 mg/mL), 20 units/mL SUPERase IN; pH not stated; 500 nM RNA pool, 1 h, 4 C; TDP-43 5, 50, 500 nM; high values mean tight binding
# Conditions: protein: recombinant; tags: SBP (GST cleaved off with PreScission; pGEX-GST-SBP)
# Summary of the method: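 Duplicate measurements used two independent batches of recombinant SBP-tagged TDP-43, which was captured on streptavidin beads at 5, 50 or 500 nM. The beads were incubated with 500 nM of an in vitro-transcribed 260-nt 3′ UTR oligo pool for 1 h at 4 °C in 25 mM Tris-HCl, 150 mM KCl, 3 mM MgCl2, BSA and SUPERase IN. After washing, biotin elution, reverse transcription, PCR amplification and sequencing, binding was expressed as R: each oligo's normalized read abundance in the bound sample over its abundance in input.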
# Sequence of TDP-43 (Q13148 whole entry): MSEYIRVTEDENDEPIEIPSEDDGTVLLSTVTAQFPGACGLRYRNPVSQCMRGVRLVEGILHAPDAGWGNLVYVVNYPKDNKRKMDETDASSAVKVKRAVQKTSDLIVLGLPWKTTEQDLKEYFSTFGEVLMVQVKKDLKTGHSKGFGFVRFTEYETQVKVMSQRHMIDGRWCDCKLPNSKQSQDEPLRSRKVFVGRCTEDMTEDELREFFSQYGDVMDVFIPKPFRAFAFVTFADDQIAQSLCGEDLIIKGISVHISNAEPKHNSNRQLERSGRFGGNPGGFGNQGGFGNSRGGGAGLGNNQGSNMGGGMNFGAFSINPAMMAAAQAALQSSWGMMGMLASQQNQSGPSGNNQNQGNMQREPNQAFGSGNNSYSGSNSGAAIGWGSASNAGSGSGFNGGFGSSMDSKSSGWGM
row,Binder,binding signal
1,B1,0.914 R (bound/input frequency ratio)
2,B2,1.71 R (bound/input frequency ratio)
3,B3,1.07 R (bound/input frequency ratio)
4,B4,0.292 R (bound/input frequency ratio)
5,B5,0.689 R (bound/input frequency ratio)
6,B6,0.976 R (bound/input frequency ratio)
7,B7,6.3 R (bound/input frequency ratio)
8,B8,4.65 R (bound/input frequency ratio)
9,B9,7.62 R (bound/input frequency ratio)
10,B10,3.7 R (bound/input frequency ratio)
11,B11,7.21 R (bound/input frequency ratio)
12,B12,4.45 R (bound/input frequency ratio)
13,B13,6.59 R (bound/input frequency ratio)
14,B14,8.35 R (bound/input frequency ratio)
15,B15,3.31 R (bound/input frequency ratio)
